Screening results from PubChem.
Many of the other results were omitted from the sample, so hits are more common in it than they were.
FBPA Giardia inh: blocks Giardia fructose-bisphosphate aldolase activity; A8B2U2; purified Giardia FBPA; Potency, µM (doses to about 59.6 µM), actives largely listed as inhibitors; 290,000 tested, 0.71% active; AID 2451; further: nearly all actives have a fitted effect of over 55% in size
Target sequence (A8B2U2 whole entry, looked up): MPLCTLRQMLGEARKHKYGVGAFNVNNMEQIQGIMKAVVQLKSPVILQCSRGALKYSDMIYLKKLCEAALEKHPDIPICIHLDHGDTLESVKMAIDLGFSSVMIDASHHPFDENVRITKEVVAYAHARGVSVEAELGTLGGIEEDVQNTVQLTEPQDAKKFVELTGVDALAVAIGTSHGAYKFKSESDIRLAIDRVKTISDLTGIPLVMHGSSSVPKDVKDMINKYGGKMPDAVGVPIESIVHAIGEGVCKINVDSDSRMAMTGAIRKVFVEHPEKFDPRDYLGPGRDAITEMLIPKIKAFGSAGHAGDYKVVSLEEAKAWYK
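40 nM FBPA preincubated 10 min at RT with compound (up to 57.5 uM final), then substrate plus GAPDH/TPI/NAD/arsenate coupling and diaphorase/resazurin added. Fluorescence read after 20 min at RT, 525/598 nm.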
LmPK inh: LmPK (Leishmania mexicana) enzyme inhibition. Q27686. 290,000 tested, 0.37% active. purified LmPK, Kinase-Glo ATP luminescence, 1 h. Potency, µM (titrated, usually from 57.5 µM), usual class: inhibitors
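In 50 mM imidazole pH 7.2 with 7 mM MgCl2, LmPK (0.1 nM) turned over PEP (0.5 mM) and ADP (0.1 mM) for 1 h at room temperature. Luciferase read-out of ATP.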
RE007 growth inh: less growth of the S. pombe RE007 Vpr strain; S. pombe RE007 Vpr strain, BacTiter-Glo ATP luminescence, 24 h; Potency, µM (top dose mostly 92.2 µM), actives largely listed as inhibitors; 360,000 tested, 0.21% active; AID 651644; active means well fitted falling curve with a large enough effect; inconclusive means small, poorly fitted or top-dose-only effect; inactive means no such curve, though single readings can be large or run the other way; further: nearly all actives have a fitted effect of over 50% in size
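Fission yeast strain RE007, carrying one chromosomally integrated HIV-1 vpr copy, was seeded at OD 0.01 in PMG+AL medium with 23 nL pinned compound. After 24 h at 30 °C and 99% humidity, viability was read by BacTiter-Glo luminescence.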
Tb PYK inh: inhibitors of Trypanosoma brucei pyruvate kinase | TbPYK enzyme, Kinase-Glo Plus ATP luminescence, 45 min | Potency, µM (series often up to 76.8 µM), usual class: inhibitors | 410,000 tested, 0.12% active | Q57TT1; further: nearly all actives have a fitted effect of over 50% in size
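T. brucei PYK with substrate was exposed to pin-transferred compounds across a concentration series, then started with 130 uM ADP (final). After 45 min at room temperature, Kinase-Glo Plus luminescence was read, normalized and curve-fitted.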
CHX counter: affects cycloheximide protein synthesis inhibition readout, counter-screen; max response, %; 300,000 tested, 12% active; cell reporter, cycloheximide protein synthesis inhibition counterscreen; in the data active means max response mostly above about 13%, no sharp cut-off; inactive means mostly below about 14%; further: read at 38.3 µM for the half of the compounds with a filed dose
Shiga inhibitor: inhibitors of Shiga toxin in Vero cells | 290,000 tested, 9.2% active | Vero cells, Shiga toxin protein synthesis inhibition reporter | inhibition, % at 38.7 µM; in the data active means inhibition mostly above about 28%, no sharp cut-off; inactive means mostly below about 43%
A number is an active result; n = inactive; u = inconclusive; x = no result given; [ ] = another dose, or the depositor's remark. Unless noted, the call rests on the fitted dose curve; in most records, active means well fitted curve in the direction sought with a large enough effect; inconclusive means small, poorly fitted or top-dose-only effect, or another doubt; inactive means no such curve, though single readings can be large; an effect the other way counts as inactive or inconclusive.

SMILES	FBPA Giardia inh	LmPK inh	RE007 growth inh	Tb PYK inh	CHX counter	Shiga inhibitor
O=C(Nc1ccccc1Cl)c1cc[n+]([O-])cc1	n	n	n	n	n	n
O=C(O)CCc1ccc(S(=O)(=O)Nc2ccccc2C(=O)NCCc2ccccc2)cc1	n	n	n	n	30.0	79.6
Cc1cccc(N=Nc2cn[nH]c2-c2ccco2)c1	n	n	n	n	53.8	99.7
Cc1ccc(C)c(OCc2cc(C(=O)N(C)Cc3ccccn3)no2)c1	n	n	n	n	29	49
Cc1ccc(Cn2nc(C(=O)Nc3ccc(Br)cc3)cc2C)cc1	n	n	n	n	54	154
CCOc1ccc2nc3sc(C(=O)N4CCN(C)CC4)c(N)c3cc2c1	n	n	n	n	17	n
CCn1c(=O)n(CC)c2cc(N3CCCC3)c(NC(=O)c3cccc(Cl)c3)cc21	n	n	n	n	n	n
Cn1c(=O)c2c(-c3ccccc3)n3c4ccccc4nc(-c4ccccc4)c3c2n(C)c1=O	x	x	x	n	x	x
CC1CCCN(C(=O)c2ccncc2)C1 (configuration not stated)	n	n	n	n	n	n
Cc1nc(NC(=O)CSc2nnnn2Cc2ccccc2)sc1C	n	n	n	n	27.8	75.0
CN(C)C(=O)CNc1ccn2nc(-c3cccc(Cl)c3)cc2n1	x	x	n	n	x	x
O=C(C=Cc1ccccc1Cl)c1ccccc1	x	x	n	n	x	x
COC(=O)n1c(=O)oc2ccccc21	n	n	n	n	n	n
Cc1ccc(-c2cn3cccnc3n2)cc1NC(=O)c1cccs1	n	n	n	n	n	n
COC(=O)Cc1ccc2sc(-c3ccccc3)nc2c1	n	14.1µM	u	u	61.8	72.8
Cc1ccc(C(=O)Cc2cc3ccccc3oc2=O)c(C)c1	n	n	n	n	57	67
COc1ccccc1NS(=O)(=O)c1cc(NC(=O)C2CCCO2)ccc1C (configuration not stated)	x	x	n	n	x	x
Clc1ccc(SCc2cc(Cl)nc(-c3ccccc3)n2)cc1	x	x	u	n	x	x
COc1ccc(-c2cn3nc(SCC(=O)Nc4ccc(C)c(Cl)c4)ccc3n2)cc1	x	x	x	n	x	x
Cc1cccc(C)c1NC(=O)C(c1ccncc1)N1CCN(CCN(C)C)CC1 (configuration not stated)	x	x	n	x	x	x
O=S(=O)(c1ccc2c(c1)OCCO2)C1CCN(S(=O)(=O)c2c(F)cccc2F)CC1	x	x	x	x	n	n
COc1c(C(=O)NC(=S)Nc2nnn(C)n2)cc2ccccc2c1Br	u	n	n	n	n	n
COc1ccccc1N1C(=O)CC(N(O)c2ccccc2)C1=O (configuration not stated)	n	n	n	n	n	n
O=C(NC1CCCC1)C(c1ccncc1)N(C(=O)c1csnn1)c1ccc(F)cc1 (configuration not stated)	n	n	n	n	n	n
Cc1cc(CNC(=O)c2cc(COc3c(F)cccc3F)on2)nn1C	n	n	n	n	n	n
SMILES	FBPA Giardia inh	LmPK inh	RE007 growth inh	Tb PYK inh	CHX counter	Shiga inhibitor
CCOc1ccccc1NC(=O)COC(=O)C12CC3CC(CC(O)(C3)C1)C2	x	x	n	n	x	x
O=C(Nc1cccc2nsnc12)c1ccc(-c2cccc(Cl)c2)o1	u	n	u	n	n	n
CCCCOc1ccc2ccccc2c1C=O	n	n	n	n	32	n
Cc1ccccc1N1CCN(c2ccccc2NC(=O)/C=C\C(=O)O)CC1	x	x	n	n	x	x
O=C(NC(Cc1ccccc1)C(=O)O)/C(=C/c1ccccc1)NC(=O)c1cccc(Br)c1 (configuration not stated)	n	n	n	n	n	n
COc1ccc(C(=O)Nc2cc(C(=O)NCCc3ccccc3)ccc2Cl)cc1	n	n	n	n	29	n
CC1CN(c2nnc(NC(=O)c3ccccc3)s2)CC(C)O1 (configuration not stated)	n	n	n	n	n	62.1
O=C1c2ccccc2NC(c2ccccc2O)N1O (configuration not stated)	u	n	n	n	n	n
CC1(C)Cc2c(cnn2-c2ccc(F)cc2)C(NC(=O)CCn2cncn2)C1 (configuration not stated)	x	n	n	n	25.1	n
O=C(Nc1ccc(-c2cn3ccccc3n2)cc1)c1cccs1	n	n	n	n	32.8	54.3
CC(=O)Nc1cccc(C(=O)OCC(=O)NC(C)c2ccc(F)cc2)c1 (configuration not stated)	n	n	n	n	n	n
Nc1cc(=O)nc(SCC(=O)Nc2ccc(F)cc2)n1CCc1ccccc1	x	x	x	n	x	x
Cn1c(=O)c2c(nc(NCCCN3CCOCC3)n2Cc2ccc(Cl)cc2)n(C)c1=O	n	n	n	n	n	n
COc1cc2cc(C(=O)NC(C)c3cccc4ccccc34)c(N)nc2cc1OC (configuration not stated)	x	x	n	n	x	x
Cc1ccc(-n2c(-c3ccc(Br)cc3)n[nH]c2=S)c(C)c1	x	x	n	u	x	x
O=C(c1ccc(=O)[nH]c1)N(c1ccccc1)C(CCc1ccccc1)c1nc2ccccc2[nH]1 (configuration not stated)	x	x	n	n	x	x
O=C(/C=C\NCC(=O)c1ccccc1)c1ccc2ccccc2c1	n	n	n	n	12	52
C=C1CC(C(=O)N/N=C/c2ccccc2)C1	n	n	n	n	40	41
COc1ccc(CCCC(=O)Nc2ccccc2F)cc1	n	n	n	n	21	109
COc1ccccc1-c1nnc(Nc2nc3c(OC)cccc3s2)o1	u	n	n	n	n	45
NNC(=O)c1ccc(COc2ccc3ccccc3c2)o1	n	n	n	n	19	34
O=C(Nc1nc(N2C(=O)c3ccccc3C2=O)n(-c2ccccc2)n1)c1ccc(F)cc1	n	n	n	n	n	n
O=C(CCc1ccccc1)Nc1cccc(NC(=O)CCc2ccccc2)c1	n	n	n	n	n	n
O=C(Oc1cccc(/C=N/Nc2nc(Nc3ccccc3)nc(N3CCOCC3)n2)c1)c1ccco1	n	n	n	n	13.3	22.5
COc1ccc(OC)c(NC(=O)Cc2c(C(=O)O)n(C)c3ccc(C)cc23)c1	x	x	x	n	x	x
SMILES	FBPA Giardia inh	LmPK inh	RE007 growth inh	Tb PYK inh	CHX counter	Shiga inhibitor
CN1CC(C(=O)O)Cc2c1ccc1ccccc21 (configuration not stated)	10µM	n	n	n	n	n
CN(C)c1oc(-c2ccc(OCc3ccccc3)cc2)nc1C#N	n	n	n	n	31	49
CCC(C)c1ccc(N(C(=O)c2ccco2)C(C(=O)NC2CCCC2)c2cccnc2)cc1 (configuration not stated)	n	n	n	n	39	94
O=C(N/N=C/C(Cl)=C\c1ccccc1)c1ccco1	n	n	n	n	48	113
Cc1ccc(CNc2nc(C)c(C(=O)N(C)C)s2)cc1	n	n	n	n	28	65
CCC(=O)O[C@@H](OP(=O)(CCCCc1ccccc1)CC(=O)N1C[C@H](C2CCCCC2)C[C@H]1C(=O)O)C(C)C (some centres not stated)	x	x	x	n	x	x
CC(C)Cn1c(N)c(C(=O)COC(=O)CCc2nc3ccccc3s2)c(=O)n(C)c1=O	n	n	n	n	n	n
CCCC(=O)NCc1nc2ccccc2n1CC(=O)c1ccccc1	n	n	n	n	n	n
C=CCN=C(NC#N)SCC(=O)c1cccc(OC)c1	u	n	n	n	61	63
Cc1ccc(C)c(NC(=O)CN(C)C(=O)c2cc3ccccc3oc2=O)c1	x	x	n	n	x	x
